Data published in PubChem BioAssay (NCATS).
Records with an inconclusive call do not appear. Unmarked numbers belong to inactive results. Calls of active or inactive are those of the source. Calls come from the whole dose curve; as a rule, active = well fitted cell-killing curve with a large enough effect; inconclusive = small, poorly fitted or top-dose-only effect, or effect the other way; inactive = no such curve, though single readings can be large or run the other way.

experiment: qHTS of pediatric cancer cell lines to identify multiple opportunities for drug repurposing: Confirmatory screen for Saos-2 cells (AID 1347127); conditions: Saos-2 osteosarcoma cell viability; series mostly up to 45.9 µM; activity change, negative = cytotoxic: at the top concentration; note: nearly all actives have a fitted effect of over 60% in size;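 for activity change, negative = cytotoxic: plate controls were DMSO for no effect and bortezomib for full effect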
Summary of the method: (§1)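 Cells (500-1,000/well) rested 5 h, then received compounds for 48 h; metabolically active cells were measured by CellTiter-Glo luminescence. Final concentrations spanned up to 46 µM (MIPE, 11-point) or 0.59 nM-46 µM (NPC, 8-point) in primary screens, 11-point in follow-ups.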
Potency is the fitted concentration of half-maximal effect.

SMILES	Potency	activity change, negative = cytotoxic [%]
C[C@@H]1C[C@H]2[C@@H]3CCC4=CC(=O)C=C[C@]4(C)[C@@]3(Cl)[C@@H](O)C[C@]2(C)[C@@]1(OC(=O)c1ccco1)C(=O)CCl	4.14 µM (active)	–
COc1ccc(C(=O)CC(=O)c2ccc(C(C)(C)C)cc2)cc1	–	4.94
Cc1cccc(N(C)C(=S)Oc2ccc3ccccc3c2)c1	–	-11.7

experiment: qHTS of pediatric cancer cell lines to identify multiple opportunities for drug repurposing: Confirmatory screen for OHS-50 cells (AID 1347128); conditions: OHS-50 osteosarcoma cells viability; series mostly up to 45.9 µM; activity change, negative = cytotoxic: at the top concentration;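 note: compound exposure lasted 48 h at 37 degrees C; nearly all actives have a fitted effect of over 55% in size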; for activity change, negative = cytotoxic: % is set by controls: 0 for no effect and ±100 for the full control effect
Summary of the method: as §1

SMILES	activity change, negative = cytotoxic [%]	Potency
CC(C)NCC(O)c1ccc(NS(C)(=O)=O)cc1 (stereo unspecified)	3.33	–
COC(=O)Nc1nc2ccc(Sc3ccccc3)cc2[nH]1	–	1.31 µM (active)
CCCCOc1ccc(CC(=O)NO)cc1	-19.4	–
CC(C)(C)C(=O)OCOP(=O)(COCCn1cnc2c(N)ncnc21)OCOC(=O)C(C)(C)C	–	16.5 µM (active)
CC(C)(C#N)c1cc(Cn2cncn2)cc(C(C)(C)C#N)c1	3.13	–
CCOC(=O)c1ccc(C#Cc2ccc3c(c2)C(C)(C)CCS3)nc1	-16.7	–
Nc1nc(F)nc2c1ncn2[C@@H]1O[C@H](CO)[C@@H](O)[C@@H]1O	–	0.414 µM (active)
Nc1nc(N)nc(-c2cc(Cl)ccc2Cl)n1	4.5	–
NC(=O)c1cccnc1	-18.9	–
COC(=O)Nc1nc2ccc(S(=O)c3ccccc3)cc2[nH]1 (stereo unspecified)	–	2.33 µM (active)
CC(C)C[C@H](NC(=O)[C@H](CCc1ccccc1)NC(=O)CN1CCOCC1)C(=O)N[C@@H](Cc1ccccc1)C(=O)N[C@@H](CC(C)C)C(=O)[C@@]1(C)CO1	–	0.208 µM (active)
COc1nc(N)nc2c1ncn2[C@@H]1O[C@H](CO)[C@@H](O)[C@@H]1O	-1.12	–
CC(C(=O)O)c1ccc2c(c1)CC(=O)c1ccccc1S2 (stereo unspecified)	-1.91	–
C[C@@H]1C[C@H]2[C@@H]3CCC4=CC(=O)C=C[C@]4(C)[C@@]3(Cl)[C@@H](O)C[C@]2(C)[C@@]1(OC(=O)c1ccco1)C(=O)CCl	–	11.7 µM (active)
O=NN(CCCl)C(=O)NC1CCCCC1	8.3	–
Nc1[nH]c(=O)ncc1F	3.81	–
COc1ccc(C(=O)CC(=O)c2ccc(C(C)(C)C)cc2)cc1	7.42	–
Cc1cccc(N(C)C(=S)Oc2ccc3ccccc3c2)c1	-16.5	–
